# D1 antagonist: Antagonist of Human D 1 Dopamine Receptor: qHTS | hit rate 3.2% among 360,000 | HEK293 TREx D1 cells, calcium flux, dopamine EC80; hits give low values | activity change, negative = inhibition, % at 10 µM | D(1A) dopamine receptor (Homo sapiens), P21728; in the data active means activity change below about -30%; further: on the % scale 0 is the no-effect control and ±100 the full control effect
# Target sequence (P21728 whole entry, looked up): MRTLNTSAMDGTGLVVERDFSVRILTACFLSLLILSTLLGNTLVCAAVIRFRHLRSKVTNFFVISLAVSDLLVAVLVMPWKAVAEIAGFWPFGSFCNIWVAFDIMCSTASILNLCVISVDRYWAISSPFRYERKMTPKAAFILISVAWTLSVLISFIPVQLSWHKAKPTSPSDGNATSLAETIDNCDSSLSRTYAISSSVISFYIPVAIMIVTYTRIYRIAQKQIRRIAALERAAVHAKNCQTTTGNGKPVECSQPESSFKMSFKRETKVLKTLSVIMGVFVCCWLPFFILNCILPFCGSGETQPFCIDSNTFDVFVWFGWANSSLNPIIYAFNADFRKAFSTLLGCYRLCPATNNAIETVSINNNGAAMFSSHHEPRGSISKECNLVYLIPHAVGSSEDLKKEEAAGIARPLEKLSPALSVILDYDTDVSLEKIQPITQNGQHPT
#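 Calcium flux readout: force-coupled, inducible Hek293 Trex D1 line, cells induced overnight at 30 C with tetracycline, dye-loaded 30–90 min at RT. Antagonism scored against EC80 dopamine challenge given 180 s after compound.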
# TRHR enhancer: qHTS for Small Molecule Agonists and Allosteric Enhancers of Human TRH Receptor: Primary Screen for Enhancers | enhancement, % at 2 µM | Thyrotropin-releasing hormone receptor (Homo sapiens), P34981 | hit rate 0.66% among 360,000 | AID 493056, 2011 | TRHR cells, fluo-8 calcium fluorescence, EC20 TRH enhancement; in the data active means enhancement above about 30%; further: 0% is about no effect
#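 Enhancer read-out: after compound pinning and an initial kinetic agonist-mode read, an EC20 of TRH (10 nM final) was injected and fluo-8 calcium signal (Ex 480/Em 530) followed at 1 s/cycle for 100 cycles in TRHR-expressing cells.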
# TRHR ag: qHTS for Small Molecule Agonists and Allosteric Enhancers of Human TRH Receptor: Primary Screen for Agonists. Thyrotropin-releasing hormone receptor (Homo sapiens), P34981. TRHR cells, calcium flux fluo-8, FDSS agonist mode. activation, % at 2 µM. hit rate 0.18% among 360,000; further: 0% is about no effect
#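 TRHR-expressing cells, plated overnight in medium with 10% serum, were loaded with fluo-8 calcium dye at room temperature. After a 10 s baseline, library compound was pin-added and calcium release was recorded kinetically (ex 480/em 530) as agonist response.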
# D1 ag: Allosteric Agonists of the Human D1 Dopamine Receptor: qHTS | HEK293 T-REx D1 cells, calcium flux, agonist mode | D(1A) dopamine receptor (Homo sapiens), P21728 | activation, % at 2 µM | AID 504660, 2011 | hit rate 1% among 360,000; further: 0% is about no effect
#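 Tetracycline-induced HEK293 TREx D1 cells, force-coupled to calcium signalling, were dye-loaded with a no-wash calcium kit. Compound was pin-added after a 10 s baseline. Fluorescence was read kinetically at 1 cycle/s for 180 s, with calcium rises flagged as agonism.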
# D1 PAM: Potentiators of Human D1 Dopamine Receptor: qHTS; hit rate 0.036% among 360,000; HEK293 TREx D1 cells, calcium flux, dopamine EC20 potentiation; D(1A) dopamine receptor (Homo sapiens), P21728; potentiation, % at 10 µM; in the data active means potentiation above about 30%; further: 0% is about no effect
# * hit, by the source's call; nt = no result given; ! = a repeat was not active. A selection: hits, their analogues and other compounds. The true share with any hit is near 4.7%. Unless noted, no stated cut-off is given here; in the data, active means activation above about 30%; inactive means the rest.
SMILES,D1 antagonist,TRHR enhancer,TRHR ag,D1 ag,D1 PAM
Cc1ccc(C(C)NC(=O)/C(C#N)=C\c2c(C)[nH]c3ccccc23)cc1 (configuration not stated),-1,7,0,48*,11
Cn1nc(-c2ccccc2F)c2cc(C(=O)N3CCN(c4ccccc4F)CC3)sc21,-16,-9,1,9,-1
O=[N+]([O-])c1cc(Br)c2nsnc2c1N1CCOCC1,-45*,-3,14,1,-7
Oc1ccc(NCc2ccccc2OCc2ccc(Cl)cc2)cc1,-3,47*,0,0,-3
COc1ccc(-c2nc(CCNC(=O)c3c(F)cccc3Cl)cs2)cc1,-6,-12,-1,1,-3
O=C(NC(=S)Nc1ccc2cn[nH]c2c1)c1ccccc1,-35*,4,1,10,-4
Cc1ccc(CCNC(=O)C2CC(c3cc(C(F)(F)F)cc(C(F)(F)F)c3)=NO2)cc1 (configuration not stated),14,2,1,14,5
CCOC(=O)c1cnn(-c2cccc(Cl)c2)c1C1CCN(C(=O)OC(C)(C)C)CC1,13,3,0,3,2
COc1ccc(C(=O)c2sc3nc(-c4ccc(OC)cc4)ccc3c2N)cc1,-8,3,13,61*,-6
CC(C)CN(C(=O)COC(=O)c1ccc([N+](=O)[O-])o1)C1CCS(=O)(=O)C1 (configuration not stated),-32*,0,1,2,-7
CC(C)(C)c1ccc(-c2noc(CCC(N)=O)n2)cc1,-40*,2,-1,20,-10
O=C(c1ccco1)n1nc(-c2ccccc2)nc1SCc1ccccc1,-3,-10,1,1,5
Cc1cccc(-c2nc3c4ccccc4nc(NCc4ccc(Cl)cc4)n3n2)c1,-2,-8,1,2,-5
O=C(Nc1cc(Cl)ccc1Cl)c1cc(S(=O)(=O)N2CCCc3ccccc32)ccc1F,-6,2,0,1,0
Fc1ccc2[nH]c(-c3cccs3)cc2c1,-2,-1,2,0,-3
N#CCc1nn(Cc2ccc(F)cc2)c(=O)c2ccccc12,-32*,-8,1,2,-8
COc1ccccc1C(=O)Nc1ccccc1N1CCN(S(C)(=O)=O)CC1,-37*,-2,-4,18,-7
C=CCn1c(=O)[nH]c2nc3cc(N=CN(C)C)c(C)cc3nc2c1=O,-3,-2,43*,57*,2
CCC1CCCCN1Cc1cn2c(-c3ccc(Br)cc3)nnc2s1 (configuration not stated),-32*,-1,0,0,-4
CCOc1ccc(-n2nnnc2SCC(=O)NNC(=O)c2ccco2)cc1,-38*,0,-1,2,8
CCOCCCn1c(SCC(=O)Nc2cccc(OC)c2)nc2ccccc2c1=O,-46*!,-7,-1,1,-3
O=S(=O)(Nc1cccc2c1CCCC2)c1cccc(C(F)(F)F)c1,-9,-7,-2,6,2
CC1CCN(C(=O)CCc2nc3cc(S(=O)(=O)N(C)C)ccc3n2C)CC1,-32*,-1,0,0,11
CN(C)c1ccc(NC(=O)c2ccc3nsnc3c2)cc1,6,6,-1,1,-7
Cc1ccc(NC(=O)CN2C(=O)COc3ccc(S(=O)(=O)N4CCOCC4)cc32)c(Cl)c1,11,3,-1,1,-3
SMILES,D1 antagonist,TRHR enhancer,TRHR ag,D1 ag,D1 PAM
O=C(Nc1nnc(-c2cccs2)o1)c1cccc(C(F)(F)F)c1,-50*,7,-1,26,nt
Cc1cc(C)nc(N/N=C/c2ccc3c(c2)OCCO3)n1,-32*,-1,0,2,-5
O=C(NCc1nc(-c2ccccc2)no1)Nc1ccc(F)cc1,-2,40*,0,7,-1
O=C(CN1C(=O)/C(=C/c2ccc(C(F)(F)F)cc2)Sc2ccccc21)NCCCN1CCOCC1,-34*,7,4,16,-9
COc1ccc2c(c1)Cc1sc(NC(=O)c3ccc(Cl)cc3)nc1-2,-5,5,0,1,0
CCCc1cc(=O)oc2cc(C)cc(O)c12,-8,-3,5,19,-12
O=C1C2=C(C(=O)c3ccccc31)C1O[C@](CCCCN3C(=O)c4ccccc4C3=O)(Cc3c1ccc1ccccc31)O2,-7,-1,1,4,-2
COc1ccc(C2C=C(c3cccs3)Nc3nc(CCCO)nn32)cc1 (configuration not stated),8,0,99*,64*,7
CCN(CC)CCNC(=O)c1cc(-c2ccc(Br)s2)nc2ccccc12,-5,-5,2,34*!,-1
Cc1ccccc1C(=O)Nc1nnc(S(=O)(=O)N2CCc3ccccc32)s1,5,13,0,4,-5
COc1ccc(CNC2CCN(Cc3ccccc3)CC2)cc1,19,-3,2,32*,-8
O=C(CCN1C(=O)CSc2ccccc21)Nc1cccc(C(F)(F)F)c1,-15,1,0,-1,-1
COC(=O)c1c(-c2cccs2)csc1NC(=O)c1ccc(OC)c(OC)c1,1,-9,1,3,-2
CC(=O)Nc1ccc(SC[C@H](Cc2ccccc2)N2CC[C@@H](O)CCC2=O)cc1,-18,0,0,-1,-1
COC(=O)COc1cccc(/C=N/NC(=O)CCSc2ccccc2)c1,-34*,-1,0,5,-4
Cc1ccc(NC(=O)CN(C)C(=O)c2ccc(-n3cncn3)c([N+](=O)[O-])c2)cc1,-55*,17,0,0,-5
Cc1ccc(-c2nn(-c3ccccc3)cc2CSC(=N)N)cc1,32,6,2,51*,1
O=C(Nc1cccc(Cl)c1)NC1CC2CCC(C1)N2Cc1ccco1 (configuration not stated),-41*,-7,0,19,-7
CN(C)S(=O)(=O)c1ccc2c(c1)C(=O)c1cc(S(=O)(=O)N(C)C)ccc1CC2,nt,-6,0,-1,-5
Cn1c(C(=O)N2CCN(c3ccccc3)CC2)cc2cc(Cl)ccc21,21,5,-1,0,1
Cc1ccnc(NC(=O)c2ccc(COc3c(F)c(F)cc(F)c3F)o2)c1,-1,-4,-1,9,-11
Cc1ccc(S(=O)(=O)N(C)CC(=O)N2CCCCCC2)cc1,-2,33*,0,-4,4
CN1C(=O)c2[nH]nc(-c3ccc(F)cc3)c2C1c1cccc(O)c1 (configuration not stated),16,2,-1,0,3
